# Tested on: Plasmodium falciparum NF54 gametocytes
# Experiment: viability index relative to DMSO control (fraction); higher = less gametocyte killing
# Details: 12.5 µM, incubation time: 72 h
# Method in brief: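 P. falciparum NF54 gametocytes of each stage (I–V), in serum-containing medium (0.50% gametocytemia, 1.25% hematocrit, 40 µl), were incubated with compound at 12.5 µM in 384-well plates for 72 hr at 37°C under low oxygen. Wells received 5 µl of 5 µM MitoTracker Red CMXRos for 20 min. Then 5 µl was moved into 40 µl of 500 nM dye in serum-free medium and imaged after 30 min (three fields). The viability index was the gametocyte particle count divided by the plate mean of DMSO wells.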
# [1] = gametocyte stage: Stage I viability index
# [2] = gametocyte stage: Stage II viability index
# [3] = gametocyte stage: Stage III viability index
# [4] = gametocyte stage: Stage IV viability index
# [5] = gametocyte stage: Stage V viability index
SMILES,viability index [1],viability index [2],viability index [3],viability index [4],viability index [5]
O=C(Nc1ccc(F)c(Cl)c1)Nc1ccc(Cl)c(Cl)c1,0.0409,0.0309,0.0835,0.17,0.165
COc1ccccc1N=C1C(=O)c2ccccc2C(O)=C1N1CCCCC1,0.0188,0.0203,0.0297,0.0699,0.0879
COc1ccc(Br)cc1C1Nc2ccc3ccccc3c2C2=C1C(=O)CC(c1ccccc1)C2 (stereo not given),0.44,0.729,0.873,0.939,1.05
COc1ccccc1C(=O)ON=C(N)Cc1cccc2ccccc12,0.0446,0.121,0.299,0.373,0.195
O=c1nc(C=Cc2ccc(Cl)cc2)oc2ccccc12,0.874,1.01,1,0.866,0.989
CCOc1cc2c(cc1OCC)C(c1cc(Cl)c(O)c(OCC)c1)NCC2 (stereo not given),0.0402,0.163,0.539,0.829,0.922
Cc1c(C)n(Cc2ccc(F)cc2)c2ccc(C(=O)NCc3ccco3)cc12,0.478,0.756,0.932,0.827,1
COc1ccc(CCn2c(=N)c(C(=O)NCc3cccnc3)cc3c(=O)n4cccc(C)c4nc32)cc1,0.076,0.611,0.917,0.937,1.09
Cc1ccc(C(=O)c2oc3ccc4c(C)cc(=O)oc4c3c2C)cc1,1.1,0.932,0.905,1.04,1.08
COc1ccc(Nc2nc(NCc3ccccc3)c3ccccc3n2)cc1,0.0331,0.107,0.562,0.593,0.286
COc1ccc(-c2cc3c(nn2)-c2ccccc2C3=O)cc1,0.713,0.675,0.735,0.693,1
CCCCCCc1cc2cc(-c3nc4ccccc4[nH]3)c(=Nc3ccccc3C)oc2cc1O,0.0472,0.138,0.501,0.601,0.506
OC(CNC1CCCC1)Cn1c2ccccc2c2ccccc21 (stereo not given),0.0475,0.0783,0.181,0.286,0.22
O=C(Nc1ccccc1O)c1ccc(-c2ccc(Cl)cc2Cl)o1,0.0166,0.0976,0.6,0.653,0.736
COc1ccc(Nc2cc(C)nc(NCc3ccccc3)n2)cc1,0.0594,0.319,0.487,0.589,0.481
CCCCC(O)(c1ccc(Cl)cc1)C(CN1CCOCC1)c1ccc(Cl)cc1 (stereo not given),0.941,0.896,0.871,0.763,0.701
O=C(Nc1cccc(C2=NCCN2)c1)Nc1cccc(C2=NCCN2)c1,0.565,0.718,0.773,0.908,0.818
CC1=C(CC(=O)c2cccc([N+](=O)[O-])c2)C(=O)c2ccccc2C1=O,0.00612,0.00167,0.0706,0.196,0.234
CCn1c2c(c(=N)c3c1CCC3)CCCC2,0.441,0.795,0.957,0.962,0.701
Cc1nc2ccccc2c(O)c1CC=C(Cl)Cl,0.814,0.962,0.897,0.87,1.06

SMILES,viability index [1],viability index [2],viability index [3],viability index [4],viability index [5]
CC(Oc1ccc(NC(=O)c2cccs2)cc1)C(=O)c1ccc(Cl)cc1 (stereo not given),1.02,0.883,0.727,0.854,0.974
CCCC(c1nnnn1C1CCCCC1)N1CCN(C(=O)c2ccco2)CC1 (stereo not given),1.04,0.976,1.01,1.02,1.16
CC(C)(C)c1ccc2c(c1)CN(Cc1ccc(Cl)cc1)CO2,0.12,0.192,0.385,0.633,0.442
CCOc1ccc(Nc2c3ccccc3nc3ccccc23)cc1,0.0245,0.165,0.444,0.351,0.584
COc1ccc(NC(=O)C2c3ccccc3C(=O)N(CC(C)C)C2c2cccs2)cc1Cl (stereo not given),0.0453,0.00483,0.0636,0.24,0.11
O=C(NCc1ccco1)C1CCN(S(=O)(=O)c2ccc(Br)cc2)CC1,0.938,0.983,0.99,0.824,0.945
OC1CCCCC1C1(NC(=S)Nc2ccccc2)CCCCC1 (stereo not given),0.24,0.184,0.0868,0.108,0.247
Cc1ccc2cc3c(N)c4c(C)ccc(C)c4nc3nc2c1,0.0542,0.005,0.0231,0.00316,0.026
Cc1cc(C)cc(Nc2cc(C)nc3nc(C(F)(F)F)nn23)c1,1.02,1.07,1.18,0.869,0.835
CC(=O)c1ccc(NC(=O)CSc2nc(-c3ccccc3Cl)ns2)cc1,0.102,0.308,0.308,0.62,0.584
CC(=O)NCCc1nc2ccccc2n1Cc1ccc(C(C)C)cc1,0.788,0.671,0.883,0.891,0.813
O=C(c1ccccc1F)N(Cc1ccc(Cl)cc1)c1ccccn1,0.716,0.955,0.997,0.93,0.967
COc1ccc(OC)c(C2C3=C(CC(C)(C)CC3=O)N(c3ccc(Cl)c(Cl)c3)C3=C2C(=O)CC(C)(C)C3)c1,0.713,0.88,0.807,0.807,0.623
CCOC(=O)c1ccc2nc(-c3ccccc3)cc(O)c2c1,0.606,0.719,0.761,0.757,1.12
c1ccc(CNc2nc(Nc3ccccc3)nc3ccccc23)cc1,0.0367,0.211,0.586,0.563,0.481
CN1C=C(c2ccc3ccccc3n2)C(c2c[nH]c3ccccc23)c2ccccc21 (stereo not given),0.178,0.0874,0.273,0.294,0.351
Cn1c(=O)n(C)c2cc(CNCCNc3ccnc4cc(Cl)ccc34)ccc21,0.49,0.57,0.597,0.75,0.494
COc1ccc(CCNC(=O)c2cc(S(=O)(=O)N3CC(C)CC(C)C3)ccc2Sc2ccc(F)cc2)cc1OC (stereo not given),0.104,0.445,0.844,0.769,0.987
O=C1CC(O)(C(F)(F)C(F)(F)F)Oc2ccccc21 (stereo not given),1.22,0.957,1.2,1.19,0.813
CCOc1ccc(-c2nc(NC(=O)c3cccc(S(C)(=O)=O)c3)sc2C)cc1,0.956,0.686,1.1,0.857,0.857

SMILES,viability index [1],viability index [2],viability index [3],viability index [4],viability index [5]
OCCNc1nc(Nc2ccc(Cl)c(Cl)c2)nc2ccccc12,0.0254,0.246,0.665,0.484,0.442
Oc1c2c(nc3ccccc13)CCCC2,0.828,0.959,0.985,0.87,0.961
COCCN(C(=O)Cc1cccs1)C(C(=O)NCc1ccc(OC)cc1)c1ccc(C(C)C)cc1 (stereo not given),0.846,0.801,1.18,1.11,0.967
CCCc1c(CC)c(=N)c2ccccc2n1C,0.815,0.952,1.09,0.951,1.1
O=C(NC(c1ccccc1)c1ccc2cccnc2c1O)c1ccccc1 (stereo not given),0.00552,0.029,0.0453,0.103,0.0769
O=C(Nc1ccc(N2CCN(Cc3ccccc3)CC2)cc1)c1cccs1,0.941,0.866,0.795,0.875,1.15
c1ccc(-c2ccc(-c3nc4ccccc4[nH]3)cc2)cc1,0.527,0.768,0.867,0.784,0.967
CCOc1cc2c(cc1OCC)C(c1cc(C)c(O)c(C)c1)NCC2 (stereo not given),0.0111,0.123,0.642,0.851,0.78
CCOc1ccccc1CNC(=O)C1c2ccccc2C(=O)N(CC(C)C)C1c1cccs1 (stereo not given),0.579,0.549,0.795,0.793,1.08
CC1CC2=C(CC1CNCCCN(C)C)C(C)(C)CCC2 (stereo not given),0.383,0.362,0.48,0.468,0.312
Cc1ccc(-c2cc(C(=O)Nc3ccc(S(=O)(=O)N4CCCCC4)cc3)[nH]n2)c(O)c1,0.453,0.939,0.973,1.09,0.967
Oc1c(CN2CCN(c3ccccc3F)CC2)cc(Br)c2cccnc12,0.0376,0.0566,0.0353,0.0253,0.026
COc1ccc(C2C(C(=O)Nc3cccc(OC)c3)c3ccccc3C(=O)N2C2CCCCC2)cc1 (stereo not given),0.0691,0.0974,0.488,0.551,0.519
CCCN(CCC)CC(O)COc1ccccc1C(=O)Nc1ccccc1 (stereo not given),0.0829,0.175,0.46,0.593,0.516
CCN1CCN(c2c(C(=O)c3ccccc3)cnc3cc(OC)c(OC)cc23)CC1,1.03,0.988,1.22,1,0.909
c1ccc(C2=Nc3ccccc3N=C(c3ccccc3)c3ccccc32)cc1,0.0839,0.0541,0.0543,0.123,0.0909
OC(CNCc1ccccc1)Cn1c2ccccc2c2ccccc21 (stereo not given),0.0629,0.0658,0.172,0.342,0.26
COc1cc(C(=O)Nc2nc3c(cc4c5c(cccc53)CC4)s2)cc(OC)c1OC,0.18,0.5,1.04,0.775,0.818
COc1ccc(C=C2SC(Nc3ccccc3)=NC2=O)cc1,1.03,0.768,0.663,0.791,0.727
CC1CCN(Cc2ccc(NC(=O)c3cc4ccc5cccnc5c4[nH]3)cc2)CC1,0.265,0.505,0.902,0.954,0.769

# — the supplement of paper PMC4723716
